# Article PMC12136788
# Changes are numbered by the printed parent chain. Whole data set: some 5,800 sequences, median “enrichment r” near 0.54, cut for the highest 2% near 16. The sample as a whole holds a higher share of the highest values than the screen did.
# B1: chr20:54218986:54219149:+|CDS|ENSG00000101132|unk|FALSE|unique (ssRNA)
# RNA: GGGAGUUCUACAGUCCGACGAUCAAAUUUGCAAGAAGAAAUUGACGCCUUAGAAUCCAGAGUGGAAUCAAUUCAGCGAGUGUUAGCAGAUUUGAAAGUUCAGUUGUAUGCAAAAUUCGGGAGCAACAUAAACCUUGAAGCUGACAACAGAGGAUUGAGCAUCA
# B2: chr5:136988535:136988636:-|CDS|ENSG00000152377|msi1|total|mutant (ssRNA)
# RNA: GGGAGUUCUACAGUCCGACGAUCGGAAAGCAUCAGGCUUGGUGGCAGCUGAGAUAUGCCUUUUGUUUGGCAGGGUUUGACACCCGCAUCCUGCCCAUCUGCAAGGACUCCCUGGGCUGGAUGUUCAACAAGUUGGACAUGAACCAACAGAGGAUUGAGCAUCA
# B3: ENSG00000107863:be:win_3301|CDS|ENSG00000107863|bound_else_gene|NA|bound_elsewhere_windowed (ssRNA)
# RNA: GGGAGUUCUACAGUCCGACGAUCAAGGAAGAGUCGGAAAGGAAACUUCUCAGUAAAGAUGAUACCAGUCCCCCAAAAGACAAAGGCACAUGGAGAAAAGGCAUUCCAAGUAUCAUGAGAAAGACAUUUGAGAAAAAGCCAACUCAACAGAGGAUUGAGCAUCA
# B4: ENSG00000136451:be:win_2301|3pUTR|ENSG00000136451|bound_else_gene|NA|bound_elsewhere_windowed (ssRNA)
# RNA: GGGAGUUCUACAGUCCGACGAUCAAAAAUCUACAAAUUGUGUUUUGCUAAGAAAAGCCUCAACUGACAGAGGAGAAGUCAAGUGUGUGGACAGGCAAGCUCCUAAUAAACAGAGUCCAGUGGGAUUCCUAUUUAGGAGCCAAGCAACAGAGGAUUGAGCAUCA
# B5: chr10:123166816:123166917:+|3pUTR|ENSG00000154473|unk|FALSE|unique (ssRNA)
# RNA: GGGAGUUCUACAGUCCGACGAUCAAAAACUUAAAGGUAUAUUAGCAGGUUAGCCUUUGUUCUGUGGGAGAUCCAGGCCUUGUUAGAAGGACCAAGGCCAGAAUGCCCAGUUUAGCCUUAGCAUUCAAACCCUUCAUUGUUUUUCAACAGAGGAUUGAGCAUCA
# B6: chr12:48653210:48654175:-|three_prime_utr|ENSG00000139620|control|control|control (ssRNA)
# RNA: GGGAGUUCUACAGUCCGACGAUCGCACCAUUGUCUCAGAGUGGAUUGGCUACUGCAAAUGGGAAGCCAGAACCCACUUCUAUUAGUUGAUAGUUUGGGGAACCAUUUUACUUUGGUGGAUUUAAAUUUCUCGUUCUUCAAAGACAACAGAGGAUUGAGCAUCA
# B7: chr3:62294290:62294391:+|3pUTR|ENSG00000144724|msi1|total|mutant (ssRNA)
# RNA: GGGAGUUCUACAGUCCGACGAUCAACCCGUCCUCUAAAAAUUCCCUAUUACUCCUACCGCAAUCUAAUAAAAACUACCUACACCGUUACUGUUUUCUUUCCUUCUUUGCCAAAUGUUUUAUAAUAAAUCUCUUAAUUACAUACCAACAGAGGAUUGAGCAUCA
# B8: chr1:229660051:229660152:+|3pUTR|ENSG00000135763|msi1|FALSE|bound_elsewhere (ssRNA)
# RNA: GGGAGUUCUACAGUCCGACGAUCCUCAUUCAUAGUCUCAGUUACCCAGAUAACCUCGGUUGUCACCUUGGAGUAUCUUGUUGUAGUCCCUUUACUAUGUGUAUGUAUAUAGAUGUGCAUAUAAAUAUAUAUAGUAGCUAAAUUCAACAGAGGAUUGAGCAUCA
# B9: chr11:130144177:130144243:+|3pUTR|ENSG00000084234|msi1_unk|total|mutant (ssRNA)
# RNA: GGGAGUUCUACAGUCCGACGAUCAUGAGGGUGUCCGCUGCUGCUUUCCUUCGGAAUCCAGUGCUUCCACAGAGAUCCGCCUGCCGCUUAUAUUUGACAUUCUUCACUGUCUGUUGUUUACCUACCGCCGCUUUUUACCGUUCACAACAGAGGAUUGAGCAUCA
# B10: chr17:77216858:77216994:+|3pUTR|ENSG00000129657|unk|FALSE|bound_elsewhere (ssRNA)
# RNA: GGGAGUUCUACAGUCCGACGAUCUGUUUCUACCUUUAGUACCUUGCCACUCUUUUAAAACGCUGCUGUCAUUUCCCAUUUCUUAGUACUAAUGAUUCUUUGAUUCUCCCUCUAUUAUGUCUUAAUUCACUUUCCUUCCUAAAUCAACAGAGGAUUGAGCAUCA
# B11: chr1:162523450:162523604:+|3pUTR|ENSG00000152332|msi1|total|mutant (ssRNA)
# RNA: GGGAGUUCUACAGUCCGACGAUCAGACUAAGUUGUGCCAGAUGUAAAUCAACCCCUCUUUCCGUUUACUUCCGACUUUGUAUCCGCUCAUCUUUUUUGCCGUAAAUCUACCGUUUUAAGGUUUCUCAAGAUGUGGCUCUACCUCAACAGAGGAUUGAGCAUCA
# B12: chr1:162523450:162523604:+|3pUTR|ENSG00000152332|msi1|FALSE|unique (ssRNA)
# RNA: B11 RNA with C61U, C62A, C71U, C72A, C83U, C84A, C99U, C100A, C110U, C111A
# B13: chr10:119167843:119167906:-|3pUTR|ENSG00000165672|msi1_unk|FALSE|overlapping (ssRNA)
# RNA: GGGAGUUCUACAGUCCGACGAUCUGCAUGAUCCCUCAUCCCUGAAAUUGAGUUUAUGUAGUCAUUUUACUUAUUUUAUUCAUUAGCUAACUUUGUCUAUGUAUAUUUCUAGAUAUUGAUUAGUGUAAUCGAUUAUAAAGGAUACAACAGAGGAUUGAGCAUCA
# B14: chr3:62294290:62294391:+|3pUTR|ENSG00000144724|msi1|FALSE|unique (ssRNA)
# RNA: B7 RNA with C27U, C28A, C57U, C58A, C83U, C84A
# B15: chr1:965281:965395:+|3pUTR|ENSG00000187961|unk|total|mutant (ssRNA)
# RNA: GGGAGUUCUACAGUCCGACGAUCCCAUCCGUUCACGUCUCUGCAUCCAUUCCUUCAUGUCUUUAUUCCGUUGUUUAUUUAUUCCGUUAUUUAUCUUAUUUAUUGAGGGGUGAGGAGUGCCACGGCUGCCCGUUUACACCUUUACAACAGAGGAUUGAGCAUCA
# B16: chr7:107760707:107760808:+|3pUTR|ENSG00000105879|unk|FALSE|unique (ssRNA)
# RNA: GGGAGUUCUACAGUCCGACGAUCAAACAUGAAAUAUGUAGUAUGCAGAUAUCAUUUAUUAGAUAGUUUGUAGUGUAUACAUUUAGAACAUACUUCUUUUGACAAAGGGUGAUCUGAUUGCUAAUUUACCAUUUUAUUCUGUCACAACAGAGGAUUGAGCAUCA
# B17: chr1:965281:965395:+|3pUTR|ENSG00000187961|unk|FALSE|unique (ssRNA)
# RNA: B15 RNA with C67U, C68A, C83U, C84A
# B18: chr7:107760707:107760808:+|3pUTR|ENSG00000105879|unk|total|mutant (ssRNA)
# RNA: B16 RNA with U38C, A39C, U59C, A60C, U63C, A64C, U70C, A71C, U83C, A84C
# B19: chr12:2800410:2800520:+|CDS|ENSG00000004478|unk|total|mutant (ssRNA)
# RNA: GGGAGUUCUACAGUCCGACGAUCAAAUACAAGCAAGCUUUACUACAGUAUAAGAAGAUCGUGUCUUGGCUGGAAUAUGAGUCCCGUUUUUCCAAUGAGGAAGCACAGAAAGCACAGGCCCUUCGACUGGCCUCUCACCUCAACCAACAGAGGAUUGAGCAUCA
# B20: chr11:46743636:46743700:-|3pUTR|ENSG00000175216|msi1_unk|total|mutant (ssRNA)
# RNA: GGGAGUUCUACAGUCCGACGAUCUUGUAAAAUUGUCCUAAUCUUUCCCCGCUUUUUAACCGUUAAUAUCCGAAACUCUUUAACCGUUUUCCUUUCAGUUUGUGAGCUCUUCUCUGUCGCCCUGAAGGGUCACUGUAUUCUGUACAACAGAGGAUUGAGCAUCA
# B21: chr2:166409664:166409935:-|three_prime_utr|ENSG00000136546|control|control|control (ssRNA)
# RNA: GGGAGUUCUACAGUCCGACGAUCUGUGGUAACAAGCCAAGCUUUUAAUGUCAUUGUUAUGGUUCUUAUAUGUUUCCAAGCAAUAGCCAUGAUGAUAGACACUGAUGUUCAGAGUCUACAAAUGUCCAUUGCUCUCUACUGGAUCAACAGAGGAUUGAGCAUCA
# B22: ENSG00000070961:be:win_5601|3pUTR|ENSG00000070961|bound_else_gene|NA|bound_elsewhere_windowed (ssRNA)
# RNA: GGGAGUUCUACAGUCCGACGAUCGAGGUAGCAUGAUAUGCUGGAAAGCAUAUUAGACUAGGAGUCAAGACCUGGUUUCUAGUCUUGGUUUUGCCAUUAAUGUGCUGCAUGAUCUUGGGAAAAUCAUUUACCCUAAAUAAGGGUCAACAGAGGAUUGAGCAUCA
# Target: MSI1 full-length (mouse, UniProt Q61474 1-362)
# Sequence (Q61474 whole entry): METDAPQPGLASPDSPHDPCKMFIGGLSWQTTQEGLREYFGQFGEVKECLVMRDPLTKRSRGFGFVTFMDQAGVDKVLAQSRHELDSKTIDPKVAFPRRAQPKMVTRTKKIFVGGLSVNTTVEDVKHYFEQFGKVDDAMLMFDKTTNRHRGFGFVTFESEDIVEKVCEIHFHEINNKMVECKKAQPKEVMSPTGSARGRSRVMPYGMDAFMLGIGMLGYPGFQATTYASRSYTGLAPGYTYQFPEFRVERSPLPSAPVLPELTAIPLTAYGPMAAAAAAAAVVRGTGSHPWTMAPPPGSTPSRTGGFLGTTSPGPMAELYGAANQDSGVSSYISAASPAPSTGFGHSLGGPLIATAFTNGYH
# Assay: nsRBNS (natural sequence RNA bind-n-seq); RBNS binding buffer (assumed for nsRBNS): 25 mM Tris pH 7.5, 150 mM KCl, 3 mM MgCl2, 0.01% Triton X-100, 500 ug/ml BSA, 20 U/ml SUPERase-In, 4 C; UNK is unkempt and MSI1 is Musashi-1; names of the RNAs are library labels; protein concentration not given here; high values mean tight binding
row,Binder,binding signal [enrichment R]
1,B1,0.378
2,B2,0.511
3,B3,0.359
4,B4,0.431
5,B5,5.77
6,B6,0.61
7,B7,8.49
8,B8,3.57
9,B9,0.557
10,B10,6.66
11,B11,0.276
12,B12,19.3
13,B13,1.93
14,B14,32
15,B15,8.96
16,B16,56.7
17,B17,64.6
18,B18,0.319
19,B19,0.381
20,B20,0.866
21,B21,0.263
22,B22,0.263
